Measurements published in PubChem BioAssay AID1259343 (VanderVen Lab, College of Veterinary Medicine, Cornell …, 2017).
In all, about 6,200 compounds went through this assay and about 2,900 (47%) were called active. So high a share suggests a set chosen from earlier hits. Some of the results follow. A number with no mark means an inactive call. No stated cut-off is given here; in the data, active means inhibition above about 50%; inactive means the rest.

Assay: Mycobacterium tuberculosis growth inhibition, primary screen (AID 1259343)
Settings: inhibition: at 10 µM, stronger effect = higher value; outcome: 10 uM

Structure (SMILES)	inhibition
S=c1[nH]nc(Cc2ccccc2)o1	-26.6%
CNc1nc2cnc(Nc3ccc(Oc4ccccc4)cc3)cc2n1CCOC	69.3% (active)
COc1ccc(CNC(=O)Nc2ncc([N+](=O)[O-])s2)cc1	11.6%
CC(=O)c1ccc(OCc2cc(C(=O)N(C)Cc3ccon3)no2)cc1	80.4% (active)
COc1ccc(-c2nn(-c3ccccc3)cc2CN2CCN(c3cnccn3)CC2)c(F)c1	62.9% (active)
CCC(C)[C@H]1O[C@]2(CC[C@@H]1C)C[C@@H]1C[C@@H](C/C=C(\C)[C@@H](OC3C[C@H](OC)C(O[C@H]4C[C@H](OC)[C@@H](O)[C@H](C)O4)[C@H](C)O3)[C@@H](C)/C=C/C=C3\CO[C@@H]4[C@H](O)C(C)=C[C@@H](C(=O)O1)[C@]34O)O2 (some centres not stated)	67.3% (active)
Cc1csc2nc(CNc3ccc(NC(=O)C4CC4)cc3C(F)(F)F)cc(=O)n12	10.5%
CCCN1C(=O)C(=Cc2ccc(OC)cc2OC)SC1=S	2.79%
N#Cc1c(Cl)cccc1NCC1CN(Cc2ccccc2)CCO1 (configuration not stated)	57.3% (active)
CC(=O)N[C@H]1CCN(CC(=O)Nc2ccc(Cl)c(C)c2)C1	33.5%
CCOC(=O)NC(n1ccnc1)C(F)(F)C(F)(F)C(F)(F)C(F)F (configuration not stated)	15.8%
O=[N+]([O-])c1ccc(NS(=O)(=O)c2ccc(Br)cc2)cc1	58.1% (active)
Cc1n[nH]c(C)c1N=Nc1ccc(Br)cc1	104% (active)
N#CC(C#N)=NNc1ccc(SC(F)F)cc1	82.4% (active)
CCc1cc2c(SCC(=O)C(C)(C)C)ncnc2s1	-53%
O=C(O)c1ccc2c(c1)C1C=CCC1C(c1ccc(Br)cc1)N2 (configuration not stated)	66.8% (active)
Clc1c(CSc2nc3ccccc3s2)nc2ncccn12	77.3% (active)
Brc1ccc(-n2nc(-c3ccccc3)n[n+]2-c2nnn[n-]2)cc1	49.9%
COc1ccc(OCc2nc(C#N)c(N3CCCC3)o2)cc1	-23.3%
CCOc1ccc(N2C(=O)CSC2c2ccccc2N)cc1 (configuration not stated)	90.3% (active)
CN(C)S(=O)(=O)c1ccc(COc2cccc(Cl)c2)o1	49.6%
NC(N)=NN=CC(Cl)=Cc1ccccc1	85.8% (active)
Clc1ccc(Cn2nnc3c(SCc4cccnc4)ncnc32)cc1	43.6%
O=C(Nc1ncc(SCCN2CCCC2)s1)[C@]1(c2ccc(S(=O)(=O)C3CC3)cc2)C[C@H]1C1CCCCC1	17.1%
Clc1ccccc1-c1nnc(-c2ccc3c(c2)OCO3)o1	72.5% (active)

Structure (SMILES)	inhibition
C=C1N(C)c2cc([N+](=O)[O-])c(N)cc2C1(C)C	64.8% (active)
N#Cc1ccc(CNc2cccc(Br)c2)c(F)c1	-12.4%
Cc1ccc(-n2[nH]c(C)c(N=Nc3cccc(-c4cccc(C(=O)O)c4)c3O)c2=O)cc1C	83.7% (active)
CN(CCC#N)c1ccc(C=NNC(N)=S)cc1	29.2%
O=C(COc1ccc(Cl)cc1)NC1(c2ccccc2)CCC1	29.4%
COC(=O)C[C@H]1C2(C)CC34OC5(C)O[C@@]6([C@H](OC)C(OC(=O)C(C)C)[C@]7(C)C(/C(=C(/OC)C(C)C)C(=O)O[C@H]7c7ccoc7)[C@@]6(O5)[C@H](OC)[C@@]3(OC)C2OC(C)=O)[C@]14C (some centres not stated)	37.5%
Nc1nc(COc2ccc(Cl)cc2Cl)cs1	87.6% (active)
O=c1oc2ccccc2c(O)c1C(c1ccccc1O)c1c(O)c2ccccc2oc1=O	90.2% (active)
Cc1ccc(-c2c[nH]n3c(=O)cc(C(C)(C)C)nc23)cc1	98.8% (active)
O=C(C=Cc1ccc2c(c1)OCO2)c1ccc(Br)cc1	-39.3%
CC(C)(CNC(=O)CCc1ccco1)c1ccc(Br)cc1	11.2%
Cc1sc(NC(=O)C2CC2)c(C(=O)N2CCc3ccccc32)c1C	-6.91%
c1cc(-c2ccc3c(c2)CCO3)ccc1CNC1CCCC1	75% (active)
O=C(NC1CCCCC1)c1cnccn1	47.9%
CNS(=O)(=O)c1ccc(C(=O)N2CCc3ccccc32)o1	89.9% (active)
CN1CC2([N+](=O)[O-])C=C(Oc3ccc(F)cc3)CC([N+](=O)[O-])(C1)C2 (configuration not stated)	94.6% (active)
CC(C)c1ncc(CN2CCCC(CCc3cccc(C(F)(F)F)c3)C2)cn1 (configuration not stated)	93.2% (active)
O=c1c(Cl)c(Cl)cnn1Cc1cc(-c2cccs2)on1	99.8% (active)
Cc1ccc(OCCN(C)C(=O)CCc2nnc(CCc3c[nH]c4ccccc34)o2)cc1	44.4%
NC(=O)C1(N2CCCCC2)CCN(c2nc(-c3ccc(Cl)cc3Cl)cs2)CC1	-20.2%
O=c1oc2ccccc2c(O)c1C(c1ccc2c(c1)OCO2)c1c(O)c2ccccc2oc1=O	54.4% (active)
COc1ccc(-c2ccc(S(=O)(=O)N3CCCCCC3)cc2)cc1	81.1% (active)
O=C1NC(=O)/C(=C/c2csc(-c3ccccc3)n2)S1	59.2% (active)
CCCCN(C)C(=O)c1cc(-c2ccc(C)s2)[nH]n1	25.6%
Cc1ccc(CC2CC(=O)N(C3CCCCC3)C2=O)cc1 (configuration not stated)	36.3%

Structure (SMILES)	inhibition
CC1CC(OCC(O)CN2CCC(CN3C(=O)c4cccc5cccc(c45)C3=O)CC2)CC(C)(C)C1 (configuration not stated)	90.1% (active)
CCCc1cc(=O)[nH]c(-n2nc(C)cc2NC(=O)c2cc(OCC)c(OCC)c(OCC)c2)n1	100% (active)
Nc1ncc([N+](=O)[O-])c(Sc2nc3ccccc3s2)n1	-52.4%
O=C(Nc1ccc(-n2cccc2)cc1)C1=CN2CCN(Cc3cscn3)C(=O)N=C2O1	4.33%
COc1ccccc1C1(O)CCN(CCCn2c3ccccc3c3ccccc32)CC1	51.9% (active)
Cc1ccccc1CCNC(=O)Cn1c(-c2cccs2)n[nH]c1=S	1.7%
c1ccc2sc(CSc3nc4ccccc4s3)nc2c1	95.9% (active)
CCC(C)c1ccc(NC(=O)CNc2ccc(F)c(C(=O)OC)c2)cc1 (configuration not stated)	-5.36%
C(=Nc1ccc(C23CC4CC(CC(C4)C2)C3)cc1)c1cccnc1	7.01%
Cc1ncc(-c2ccc(NC(=O)C3CC3C)cc2)o1 (configuration not stated)	94.6% (active)
COc1c2ccccc2nc2occc12	89.7% (active)
CN(C1CCCCC1)S(=O)(=O)c1ccc2ccccc2c1	38.7%
S=c1nc[nH]c2nc[nH]c12	49.3%
CCOC(=O)N1CCN(C(=O)CSc2cc(-c3ccccc3)ncn2)CC1	93.6% (active)
Cc1ccc(Sc2ccc(NC(=O)C3=COCCO3)cc2)cc1C	33.3%
CC(C)CNc1nnnc2c1sc1nc(N3CCOCC3)c3c(c12)CCCC3	-4.41%
COC(=O)c1cc(-c2ccc3c(c2)CC(C)O3)on1 (configuration not stated)	45.8%
OCC1O[C@H]([S-])[C@@H](O)C(O)[C@@H]1O.[Au+] (some centres not stated)	5.4%
c1ccc2oc(CN3CCC(c4nc5ccccc5s4)CC3)nc2c1	-16%
CCc1ccc(C(C)NS(=O)(=O)CC2CCCCC2)cc1 (configuration not stated)	24.7%
CC(=O)c1cccc(CN2CCC(C(=O)Nc3ccc(-c4cccc(C)c4)cc3)CC2)c1	86.5% (active)
CCCn1nc(C(=O)NC(C)c2nnc3n2CCC3)ccc1=O (configuration not stated)	3.57%
CC1CCc2nc(NC(=O)CSC(=S)N3CCCCC3C)sc2C1 (configuration not stated)	32.5%
O=S(=O)(c1ccc(F)c(F)c1)N1CCN(c2ccc(O)cc2)CC1	56.7% (active)
CC(=NNC(N)=S)c1ccc(C)cc1	76.6% (active)

Structure (SMILES)	inhibition
Cc1cccc(C)c1NC(=O)C[N+](C)(C)C	65.2% (active)
Cc1coc2c1C(=O)C(=O)c1c-2ccc2c1CCCC2(C)C	58.8% (active)
COC(=O)c1nnn(-c2ccc(C)c(C)c2)c1C(=O)OC	82.4% (active)
c1ccc(-c2cnc(CSc3nnnn3C3CC3)o2)cc1	18.6%
Cc1cc(NC(=O)c2ccc(CN3C(=O)CC4(CCCC4)C3=O)cc2)ccc1Cl	-6.77%
O=C(COc1ccc(Cl)c2ccccc12)NCC(F)(F)F	17.8%
Cc1ccc(Cn2ncc3cc(Br)cnc32)cc1	97% (active)
CCCN(C)C(=O)c1ccc2c(c1)C(=O)N(c1ccc(OCC)cc1)C2=O	21.7%
Cc1oc(-n2cccc2)c(C#N)c1C(=O)NC1CCC(C)CC1 (configuration not stated)	77.2% (active)
COc1cccc(CC(=O)Nc2ccc3c(c2)CCC3)c1	-43.3%
CC1(C)[C@H]2CC[C@@H](CNC(=O)c3cc(=O)n(-c4ccccc4)[nH]3)[C@@H]1C2	23.3%
Cc1ccn(C(=O)Cc2csc(-c3ccccn3)n2)c(=NC2CCCCC2)c1	-7.81%
CCc1c(C)nc(-n2nc(C)cc2NC(=O)/C=C/c2ccc(OC)c(OC)c2)[nH]c1=O	99.3% (active)
CCOc1ccc2oc(C(=O)NC(C)(C)CC)c(C)c2c1	64% (active)
Cc1cc(C)nc(Nc2nc(C(N)Cc3ccc(Cl)cc3)cs2)n1 (configuration not stated)	73.2% (active)
O=C(NCc1ccc(Cl)s1)c1cc(COc2cccc(C(F)(F)F)c2)on1	82.4% (active)
COCC(C)NC(=O)C12CCC(C)(C(=O)O1)C2(C)C (configuration not stated)	100% (active)
Cc1ccc(CN(C)C(=O)c2cc(C(C)C)[nH]n2)o1	69.9% (active)
CN=c1scc(-c2cccc(Br)c2)n1N=Cc1ccncc1	13.7%
CC1(C)C2CC=C(C=NNC(=O)NC3CCCCC3)C1C2 (configuration not stated)	-4.24%
CN(C(=O)Nc1nc2ccc(F)cc2s1)C1CCCc2ccccc21 (configuration not stated)	74.2% (active)
COc1cc(C(=O)NCC(=O)Nc2nc3c(ccc4ccccc43)s2)cc(OC)c1OC	88.5% (active)
